KDM5B inhibitor: KDM5B demethylase inhibition. 2.6% of 220,000 active. KDM5B demethylase, FDH-coupled NADH fluorescence (FDH is formaldehyde dehydrogenase). AID 1347165. Potency, µM (doses to about 57.7 µM), actives largely listed as inhibitors. Q9UGL1; active = well fitted inhibition curve with a large enough effect; note: nearly all actives have a fitted effect of over 70% in size
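Measured: NADH fluorescence change, 30 min, RT. System: KDM5BΔAP 200 nM final, H3K4me3 peptide, α-KG, Fe(II), ascorbate, NAD⁺ plus FDH, pH 7.5 HEPES. Compounds: titrated, 10 min pre-incubation with enzyme.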
Each line names hits and unclear results; the compound was inactive in the other large screens. The sample as a whole holds a higher share of hits than the screen did.

CS(=O)(=O)c1ccc(CN2CCOC[C@H]2c2ncc(-c3ccncc3)[nH]2)cc1	none
Cc1ccc(-c2nccc3c(=O)cc(N4CCN(C)CC4)oc23)cc1	KDM5B inhibitor 39.8µM
C/C(=N/Nc1cc(C(F)(F)F)ccc1Cl)c1ccccc1Br	none
O=C(NCCc1ccccn1)c1ccc2c(c1)CCCC2	none
CC(C)CNC(=O)C1(CCO)CCN(c2ncccn2)C1 (stereo not given)	KDM5B inhibitor 25µM
CSc1nnc(-c2cc(Cl)ccc2NC(C)=O)c(=O)[nH]1	none
CC(C)NC(=O)c1nc(-c2ccc(Cl)cc2Cl)c2cnccn12	KDM5B inhibitor 79µM
O=c1c2nc(-c3cccc(O)c3)ccc2ncn1C1CC1	none
CCn1ncc(C(=O)N[C@@H]2CN(c3ccccn3)C[C@H]2CN(C)C)c1C	KDM5B inhibitor 32µM
CCOc1ccc(NC(=O)CSCc2cc(=O)n3cccc(C)c3n2)cc1	none
Cc1cn2nc(C(=O)NCc3ccccc3)cc2c(N(C)Cc2ccccc2)n1	KDM5B inhibitor 32µM
CCc1noc(-c2nc(-c3ccccc3C)no2)n1	none
COC(=O)CNC(=O)c1nc(-c2ccc(Cl)cc2Cl)c2cnccn12	KDM5B inhibitor 79µM
COc1ccccc1N1CCN(CC[C@H]2CN(C(=O)C3CC3)CC[C@H]2CC(=O)O)CC1	none
O=C1/C(=C/c2ccc(-c3ccccc3)cc2)CCc2ccccc21	none
O=c1[nH]c(N2CCOCC2)nc2c1CCN(Cc1ccc(F)c(F)c1)CC2	none
CC1(C(=O)NCc2ccccc2)CN(Cc2ccccc2)Cc2ccc(N3CCOCC3)nc21 (stereo not given)	KDM5B inhibitor 22.4µM
CCN(CC)C(=O)CCc1c(C)nn(-c2cccc(C)c2)c1Oc1ccc(F)cc1F	none
COCCNC(=O)c1cc(-c2ccc(OC)cc2)nc2onc(C3CCNC3)c12 (stereo not given)	KDM5B inhibitor 79µM
O/N=C/c1ccc(Cl)c(Cl)c1	none
COc1ccc(-c2cc3nc4c(c(=O)n3[nH]2)CN(C(=O)CN(C)S(=O)(=O)c2cnc[nH]2)CC4)cc1	KDM5B inhibitor 25.1µM
O=c1c2nc(-c3ccsc3)ccc2ncn1Cc1ccccc1	KDM5B inhibitor 40µM
CS(=O)(=O)c1ccc(CN2CCC[C@H]2c2nc(-c3ccnc(N4CCOCC4)c3)no2)cc1	KDM5B inhibitor 25µM
O=C(Cn1c(=O)[nH]c2c(-c3ccccc3F)c[nH]c2c1=O)NCc1ccc2c(c1)OCO2	none
Cc1ccsc1-c1[nH]nc2ncc(-c3ccccc3F)nc12	none
FC(F)(F)C1CN(c2ccnc3ccc(Cl)cc23)CCO1 (stereo not given)	none
Cc1cc(=O)[nH]c(CCNc2nc(-c3ccncc3)nc3c2c(C)nn3C)n1	KDM5B inhibitor 20µM
Cn1ccnc1-c1cn(Cc2scnc2-c2ccccc2)nn1	none
Cc1ccc(OCC(=O)N2CC[C@@](O)(C3CCOCC3)[C@H](C)C2)cc1	none
O=S(=O)(c1cc(Br)c(Cl)s1)N1CCCC1	none
COc1ccc(C(=O)NCC(=O)N2CCCCCCNC(=O)CC2c2ccccc2)cc1 (stereo not given)	none
CN1CCc2[nH]cnc2C12CCN(C(=O)c1cccc(-n3cccn3)c1)CC2	none
O=C(c1cccc2[nH]ccc12)N1C[C@@H](CO)[C@H](c2nc(C3CC3)no2)C1	KDM5B inhibitor 22µM
CCCn1cnnc1C(C)NC(=O)Cc1c(C)[nH]c2c(C)cc(C)cc12 (stereo not given)	none
COc1ccc(CC(=O)N2CCN(c3nc(-c4ccc(Cl)cc4)no3)CC2)cc1OC	none
CCOC(=O)c1c(S(=O)(=O)NCC(=O)Nc2ccc(C)c(Cl)c2)c(C)n(C)c1C	none
CC(C)c1noc(-c2cn(C3CCN(C(=O)c4ccccc4)CC3)nn2)n1	none
Fc1ccc2nc(CO[C@H]3CN(Cc4ccccc4)C[C@H]3F)[nH]c2c1	none
O=C(O)c1ccc(CCO)s1	none
Cc1cc(C(=O)N2CCCCC2)c2c(C3CCNC3)noc2n1 (stereo not given)	KDM5B inhibitor 89µM
CC(C)(C)c1cc(C(=O)NCc2ccc(F)cc2)nn2cccc12	none
COc1ccc(CNC(=O)C[C@@H]2CCNC[C@@H]2Cc2cc(-c3ccc(OC)cc3)on2)cc1	none
O=C(c1ccccc1)c1ccc2nc(Nc3cc(Cl)ccc3O)c3nncn3c2c1	none
COCC(=O)NC1CCCCCC1	none
COc1ccc(-n2nc3n(c2=O)CCN(CCC(C)C)C3)cc1	none
COc1ccc2[nH]c3c(c2c1)CCN(C)C31CCN(C(=O)c2cccc(C)c2)CC1	none
COc1cc(Cl)c(C)cc1NS(=O)(=O)c1c(C)nc2sccn2c1=O	none
Cc1ccc(S(=O)(=O)Nc2ccccc2C(=O)NCc2cccnc2)cc1	none
CC1(C)CC(=O)c2cc(-c3nc(-c4ccc(Cl)cc4)cs3)c(=O)[nH]c2C1	none
COc1cc(NC(=O)Cn2c(N(C)Cc3ccccc3)nc(C)cc2=O)cc(OC)c1OC	none
CS(=O)(=O)N(C1CCOCC1)C1CN(C(=O)c2cncc(Br)c2)C1	none
COc1ccc(S(=O)(=O)N2CCCC(C(=O)NCCN3CCOCC3)C2)cc1C (stereo not given)	none
NC(=O)c1ccccc1NC(=O)COc1ccc(Cl)cc1	none
CCn1c(C)ccc(C(=O)N2CCc3[nH]nc(-c4ccccc4F)c3C2)c1=O	none
COC(=O)CNC(=O)c1nc(C(C)(C)C)c2cnccn12	KDM5B inhibitor 112µM
CC1CCc2nc3ccccc3c(C(=O)NC3CCCCCC3)c2C1 (stereo not given)	none
COc1ccccc1Nc1c2c(nc3ccc(NC(=O)c4ccc(OC)c(OC)c4)cc13)CCCC2	none
FC(F)(F)c1ccc(N2C3CCC2CN(Cc2ccc(-c4ccccc4)cc2)C3)cc1	none
CC(Oc1ccc(F)cc1)C(=O)Nc1cc(-c2ccc(F)c(F)c2)no1 (stereo not given)	none
O=C(Cn1nc2c(cc1=O)CCCCC2)Nc1ccc(F)cc1	none
CC(C)Oc1ccc(C(=O)N2CCCCC2CCN2CCCCC2)cc1 (stereo not given)	none
CC(C)CCN1CCC12Cc1ccccc1NC2=O (stereo not given)	none
CC[C@H]1CN(C(=O)C2CC2)CC[C@H]1CC(=O)NCc1cccnc1	none
CCN(CC)CC[C@H]1CN(C(=O)C2CCC2)CC[C@H]1CC(=O)O	none
O=C(NCc1ccccn1)C1Cn2cccc2C(=O)N1Cc1ccccc1 (stereo not given)	none
Cn1c(=O)c2c(nc(SCC(=O)N3CCOCC3)n2Cc2ccccc2F)n(C)c1=O	none
CN(C)c1ccc(-c2nnnn2[C@H]2CO[C@H]3[C@@H]2OC[C@@H]3NC(=O)CCC(=O)O)cc1	none
O=C(NC1CCCC1)C1(CCO)CCN(Cc2ccccc2)C1 (stereo not given)	none
CN(C)c1ccc(C(=O)N2CCC3(CC2)NC(=O)N(c2ccccc2)N3)cc1	none
CCn1ncc(C(=O)N[C@@H]2CN(c3ccncn3)C[C@H]2CN(C)C)c1C	none
Cc1noc(C)c1CO[C@@H]1COCC[C@H]1NC(=O)Cn1nc2ccccc2n1	none
Cc1ncc2n1C(=O)N(C1CCN(Cc3ccccc3F)CC1)C2	none
O=C(Cc1ccccc1)N1CCCC2(CC(c3cccnc3)=NO2)C1 (stereo not given)	none
Cc1cc(C(=O)NCc2cccs2)c2c(C3CCNCC3)noc2n1	none
CN(Cc1cccnc1)c1ccc(C(=O)NCCC2CCCCN2C)cn1 (stereo not given)	none
Nc1nccc(N2CCC3(CCC(=O)N(CC4CCCO4)C3)CC2)n1 (stereo not given)	none
CCCOc1nc2ccccc2nc1N1CCC(C(=O)NC2CCCC2)CC1	none
O=C(NCCCN1CCOCC1)C(=O)N/N=C/c1cccc2ccccc12	none
Cc1cc(SCC(=O)NC2CCS(=O)(=O)C2)nc2ccccc12 (stereo not given)	none
CC(C)NC(=O)N1Cc2ccccc2OC2(CCN(Cc3ccncc3)CC2)C1	none

Bioassay records from PubChem BioAssay.
